# Assay results as given in PubChem BioAssay AID1546 (The Scripps Research Institute Molecular Screening Center, 2009).
# The other results are listed elsewhere or left out. Unmarked numbers belong to inactive results. Calls of active or inactive are those of the source. Cut-off read from the data, not from the text of the source: active = activation above about 45%; inactive = the rest.
# Molecular target: Neuropeptide Y receptor type 1 (Homo sapiens) (UniProt P25929)
# Assay: human Y1 receptor positive modulation or activation – cell-based, confirmation (AID 1546);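 note: cells challenged with NPY at its EC10 plus isoproterenol stimulus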
# Settings: cell-based NPY-Y1 potentiator/agonist assay; at 3.6 µM; hits give high values
# Sequence of Neuropeptide Y receptor type 1 (Homo sapiens) (P25929 whole entry, looked up): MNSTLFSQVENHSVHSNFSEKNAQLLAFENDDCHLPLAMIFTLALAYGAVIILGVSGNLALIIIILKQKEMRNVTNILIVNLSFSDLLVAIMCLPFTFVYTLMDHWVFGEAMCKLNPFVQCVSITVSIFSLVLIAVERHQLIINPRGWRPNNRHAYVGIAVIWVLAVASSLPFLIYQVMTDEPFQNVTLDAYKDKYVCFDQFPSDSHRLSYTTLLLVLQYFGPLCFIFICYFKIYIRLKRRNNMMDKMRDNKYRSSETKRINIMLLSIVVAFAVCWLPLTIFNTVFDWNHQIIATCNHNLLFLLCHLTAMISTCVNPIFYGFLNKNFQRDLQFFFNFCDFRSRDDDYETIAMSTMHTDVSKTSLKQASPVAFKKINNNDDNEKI
row,Structure (SMILES),activation
1,O=[N+]([O-])c1cc(Cl)cc(/C=N/NC(=S)Nc2cc(S(=O)(=O)N3CCOCC3)ccc2Cl)c1O,72.1% (active)
2,O=C1/C(=C/c2coc3ccc(O)cc3c2=O)SC(=S)N1c1ccccc1,26.1%
3,Cc1ccccc1NCC(=O)N/N=C\c1ccc([N+](=O)[O-])s1,34.6%
4,COC(=O)c1ccc(NC(=O)CN(c2ccc(C)cc2)S(=O)(=O)c2c(C)n[nH]c2C)cc1,43%
5,N#Cc1ccc(C(=O)Nc2nc(-c3cccs3)c(C(=O)C(F)(F)F)s2)cc1,-50.3%
6,CN1C(=O)c2ccccc2C(C(=O)NCCCN2CCCC2)C1c1c[nH]c2ccccc12 (stereo unspecified),7.17%
7,O=C(c1cccs1)N1CCN(C(=O)N2CCOCC2)CC1,-4.4%
8,O=C(Nc1ccc2c(c1)CCC2)c1cccc(S(=O)(=O)Nc2ccccc2Cl)c1,5.62%
9,CSc1nc(-c2ccco2)nn1C(=O)c1ccccc1Cl,31.6%
10,O=C(Nc1ccccc1C(F)(F)F)c1cc(-c2ccc(O)cc2)on1,2.15%
11,CC1=C/C(=N\OS(=O)(=O)c2ccccc2)C=CC1=O,7.41%
12,CCn1c2ccccc2c2cc(NC(=O)Nc3ccc([N+](=O)[O-])cc3C)ccc21,26.1%
13,Cc1cccc(OCC(O)CN2CCN(CCN3C(=O)c4cccc5cccc(c45)C3=O)CC2)c1C (stereo unspecified),63.5% (active)
14,COC(=O)c1sc(-c2ccc(C(C)(C)C)cc2)cc1NC(=O)/C=C/C(=O)O,40.8%
15,COCCn1nnnc1C(c1ccccc1Cl)N1CCN(c2ccccc2OC)CC1 (stereo unspecified),-14.9%
16,CC(=O)c1ccc(NC(=O)C2CC(=O)Nc3nc4ccccc4n32)cc1 (stereo unspecified),38.7%
